Targets with a hit are over-represented here; the source holds about 7,900 in all. About 0.6% of all pairs of compound and target were hits.
Tests used:
Assay in all cases: log2 fold change, soluble protein after heating vs DMSO (PISA); higher = thermal stabilisation; K562 cells, 10 uM, 30 min; active = over 0.2 and 3.5 SD of the protein, either way, in both replicates (recomputed)
[1] = compound: NC(=O)Nc1cc(-c2cccc(F)c2)sc1C(=O)N[C@H]1CCCNC1
In short: (§1)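 K562 cells at 2×10^6 cells/mL were treated with 10 μM compound for 30 min. Aliquots were heated for 3 min across 48°C-58°C, pooled, and extracted in PBS with 0.5% NP-40 at 4°C; soluble protein was the supernatant after 21,000xg for 90 min. Soluble protein was quantified by TMTpro 16plex LC-MS/MS with channel sums equalised, and reported as log2 fold change in thermal stability against DMSO controls, with values from duplicates.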

[2] = compound: NC(=O)c1cnc(N[C@@H]2CCCC[C@@H]2N)nc1Nc1cccc(-n2nccn2)c1
In short: as §1

[3] = compound: NC1(c2ccc(-c3nc4ccn5c(=O)[nH]nc5c4cc3-c3ccccc3)cc2)CCC1
In short: as §1

[4] = compound: NCC(=O)Nc1ccc(-n2nc(C(F)(F)F)cc2-c2ccc3c(ccc4ccccc43)c2)cc1
In short: as §1

entinostat = compound: Nc1ccccc1NC(=O)c1ccc(CNC(=O)OCc2cccnc2)cc1 [entinostat]
In short: as §1

vorinostat = compound: O=C(CCCCCCC(=O)Nc1ccccc1)NO [vorinostat]
In short: as §1

citarinostat = compound: O=C(CCCCCCNC(=O)c1cnc(N(c2ccccc2)c2ccccc2Cl)nc1)NO [citarinostat]
In short: as §1

silmitasertib = compound: O=C(O)c1ccc2c(c1)nc(Nc1cccc(Cl)c1)c1ccncc12 [silmitasertib]
In short: as §1

[5] = compound: O=C1NC(=O)C(c2cnc3ccccn23)=C1c1cn2c3c(cc(F)cc13)CN(C(=O)N1CCCCC1)CC2
In short: as §1

[6] = compound: c1cc(OCCN2CCCCC2)cc(-c2n[nH]c3ccc(-c4nnc[nH]4)cc23)c1
In short: as §1

Measured: log2 fold change

UBE2E3 (UniProt Q969T4)
UniProt Q969T4, sequence (Q969T4 whole entry, looked up): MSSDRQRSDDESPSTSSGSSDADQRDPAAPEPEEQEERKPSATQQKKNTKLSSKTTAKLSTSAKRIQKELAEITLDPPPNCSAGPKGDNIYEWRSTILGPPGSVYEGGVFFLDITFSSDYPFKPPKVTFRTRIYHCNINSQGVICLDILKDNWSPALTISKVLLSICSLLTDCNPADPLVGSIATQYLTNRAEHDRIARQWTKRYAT
inactive: [1] -0.007 | [2] -0.052 | [3] -0.155 | [4] -0.106 | entinostat 0.051 | vorinostat 0.103 | citarinostat 0.063 | silmitasertib -0.016 | [5] 0.023 | [6] -0.007

UFL1 (UniProt O94874)
UniProt O94874, sequence (O94874 whole entry, looked up): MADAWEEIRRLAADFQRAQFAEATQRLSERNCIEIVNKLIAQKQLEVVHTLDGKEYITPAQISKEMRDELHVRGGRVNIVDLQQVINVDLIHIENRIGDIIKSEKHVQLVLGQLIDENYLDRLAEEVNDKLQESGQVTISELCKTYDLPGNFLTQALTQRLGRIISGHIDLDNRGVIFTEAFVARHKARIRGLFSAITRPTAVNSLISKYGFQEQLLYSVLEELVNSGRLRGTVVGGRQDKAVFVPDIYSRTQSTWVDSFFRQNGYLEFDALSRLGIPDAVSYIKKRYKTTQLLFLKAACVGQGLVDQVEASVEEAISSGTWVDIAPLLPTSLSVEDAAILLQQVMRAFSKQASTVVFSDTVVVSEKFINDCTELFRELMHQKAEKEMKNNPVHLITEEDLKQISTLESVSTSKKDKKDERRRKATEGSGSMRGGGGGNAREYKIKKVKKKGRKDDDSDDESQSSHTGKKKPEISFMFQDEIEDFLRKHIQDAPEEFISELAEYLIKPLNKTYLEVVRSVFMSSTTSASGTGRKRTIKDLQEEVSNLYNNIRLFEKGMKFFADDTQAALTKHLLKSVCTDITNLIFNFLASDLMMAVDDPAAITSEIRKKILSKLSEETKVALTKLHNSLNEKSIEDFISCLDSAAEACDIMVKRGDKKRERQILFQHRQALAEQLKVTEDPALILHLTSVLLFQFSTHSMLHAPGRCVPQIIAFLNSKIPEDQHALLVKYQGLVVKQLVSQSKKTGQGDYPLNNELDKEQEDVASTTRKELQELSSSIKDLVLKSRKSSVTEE
inactive: [1] -0.06 | [2] -0.013 | [3] -0.107 | [4] -0.066 | entinostat 0.059 | vorinostat 0.074 | citarinostat 0.063 | silmitasertib 0.029 | [5] -0.013 | [6] -0.048

VPS33A (UniProt Q96AX1)
UniProt Q96AX1, sequence (Q96AX1 whole entry, looked up): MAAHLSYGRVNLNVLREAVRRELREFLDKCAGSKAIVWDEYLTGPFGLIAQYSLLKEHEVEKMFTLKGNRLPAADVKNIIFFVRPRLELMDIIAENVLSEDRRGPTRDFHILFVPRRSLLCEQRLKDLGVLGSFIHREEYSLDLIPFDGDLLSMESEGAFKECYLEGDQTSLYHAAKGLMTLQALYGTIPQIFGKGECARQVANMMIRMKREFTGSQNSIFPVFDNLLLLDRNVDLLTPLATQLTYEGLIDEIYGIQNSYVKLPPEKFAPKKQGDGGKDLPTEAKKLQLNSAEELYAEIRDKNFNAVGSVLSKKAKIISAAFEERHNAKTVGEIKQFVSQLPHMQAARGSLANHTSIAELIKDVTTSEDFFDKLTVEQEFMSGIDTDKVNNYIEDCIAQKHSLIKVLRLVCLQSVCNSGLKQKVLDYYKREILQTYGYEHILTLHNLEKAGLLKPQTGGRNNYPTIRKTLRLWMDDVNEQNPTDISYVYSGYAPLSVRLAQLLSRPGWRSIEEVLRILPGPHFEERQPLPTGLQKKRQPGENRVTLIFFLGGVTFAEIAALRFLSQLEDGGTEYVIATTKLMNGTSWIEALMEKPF
inactive: [1] 0.012 | [2] -0.121 | [3] -0.191 | [4] -0.084 | entinostat 0.05 | vorinostat 0.051 | citarinostat 0.063 | silmitasertib 0.019 | [5] 0.029 | [6] -0.059

TMEM120A (UniProt Q9BXJ8)
UniProt Q9BXJ8, sequence (Q9BXJ8 whole entry, looked up): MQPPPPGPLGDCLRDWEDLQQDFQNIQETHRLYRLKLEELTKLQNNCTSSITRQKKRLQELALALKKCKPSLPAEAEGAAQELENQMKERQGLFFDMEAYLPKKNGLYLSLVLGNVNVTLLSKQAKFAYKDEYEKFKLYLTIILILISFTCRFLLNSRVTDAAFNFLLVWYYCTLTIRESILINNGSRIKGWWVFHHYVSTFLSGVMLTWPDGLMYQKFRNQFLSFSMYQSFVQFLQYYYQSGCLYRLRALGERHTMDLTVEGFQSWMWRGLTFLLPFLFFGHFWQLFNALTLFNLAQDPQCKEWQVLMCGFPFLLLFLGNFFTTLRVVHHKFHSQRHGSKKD
inactive: [1] 0.229 | [2] 0.089 | [3] 0.058 | [4] 0.091 | entinostat 0.002 | vorinostat 0.1 | citarinostat 0.252 | silmitasertib -0.124 | [5] 0.185 | [6] 0.082

TRAPPC6B (UniProt Q86SZ2)
UniProt Q86SZ2, sequence (Q86SZ2 whole entry, looked up): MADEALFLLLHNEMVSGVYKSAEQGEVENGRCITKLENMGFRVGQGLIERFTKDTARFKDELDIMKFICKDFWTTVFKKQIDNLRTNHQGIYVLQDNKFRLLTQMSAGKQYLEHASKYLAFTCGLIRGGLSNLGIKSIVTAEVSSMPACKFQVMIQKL
inactive: [1] 0.025 | [2] 0.016 | [3] -0.025 | [4] 0.007 | entinostat 0.066 | vorinostat 0.013 | citarinostat 0.046 | silmitasertib 0.001 | [5] 0.143 | [6] -0.058

TMEM208 (UniProt Q9BTX3)
UniProt Q9BTX3, sequence (Q9BTX3 whole entry, looked up): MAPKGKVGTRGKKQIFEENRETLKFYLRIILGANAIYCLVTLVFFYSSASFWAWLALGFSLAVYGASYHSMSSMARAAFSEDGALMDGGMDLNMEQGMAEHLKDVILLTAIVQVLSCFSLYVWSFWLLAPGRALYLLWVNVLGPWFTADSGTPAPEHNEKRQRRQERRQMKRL
inactive: [1] 0.038 | [2] -0.133 | [3] -0.28 | [4] -0.181 | entinostat -0.01 | vorinostat 0.187 | citarinostat 0.036 | silmitasertib 0.048 | [5] 0.02 | [6] -0.09

TTC33 (UniProt Q6PID6)
UniProt Q6PID6, sequence (Q6PID6 whole entry, looked up): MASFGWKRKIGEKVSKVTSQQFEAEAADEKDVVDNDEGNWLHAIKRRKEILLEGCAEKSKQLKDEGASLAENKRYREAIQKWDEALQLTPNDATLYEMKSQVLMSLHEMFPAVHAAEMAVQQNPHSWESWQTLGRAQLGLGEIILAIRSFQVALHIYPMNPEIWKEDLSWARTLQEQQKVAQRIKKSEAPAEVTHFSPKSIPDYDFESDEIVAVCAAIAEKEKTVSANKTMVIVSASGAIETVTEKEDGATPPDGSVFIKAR
inactive: [1] -0.1 | [2] -0.158 | [3] -0.197 | [4] -0.133 | entinostat -0.123 | vorinostat -0.072 | citarinostat -0.038 | silmitasertib 0.151 | [5] -0.08 | [6] 0.003

Reference: the supplement of paper PMC10849652
